# According to publication PMC9838217, “Structure of SALL4 zinc finger domain reveals link between AT-rich DNA binding and Okihiro syndrome”:
# Numbering of substitutions follows the chain as printed.
# Target: T1, SALL4 ZFC4 R900W (HT-SELEX) (Mus musculus, UniProt Q8BX22 870-940, R900W)
# T1 sequence: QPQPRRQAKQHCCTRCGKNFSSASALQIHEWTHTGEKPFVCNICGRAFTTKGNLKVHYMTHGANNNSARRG
# Experiment: HT-SELEX; high values mean tight binding
# Conditions: protein: recombinant; vector His6-GST; dsDNA, one strand shown
# How it was run: (§1)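 For each canonical k-mer, binding signal is the read fraction as fold change versus the initial random library. Data came from up to 6 triplicate cycles in which purified recombinant mouse SALL4 zinc finger cluster 4 (residues 870–940, 1 µg) was incubated 10 min at room temperature with library DNA (1.5 µg first cycle, 200 ng later) in 100 µl of 10 mM Tris–HCl pH 7.5, 50 mM NaCl, poly(dI-dC), DTT, followed by Ni2+ bead capture, PCR amplification, MiSeq sequencing and a 6-mer scan.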
row,Sequence,binding signal
1,CATAGA,1.37 ± 0.0567 fold-change vs cycle 0
2,CAAATG,1.17 ± 0.0524 fold-change vs cycle 0
3,AAAACT,1.7 ± 0.107 fold-change vs cycle 0
4,ACAAAC,1.23 ± 0.0488 fold-change vs cycle 0
5,AAACGA,1.16 ± 0.0331 fold-change vs cycle 0
6,TAAGAA,2.2 ± 0.155 fold-change vs cycle 0
7,GGAAGA,1.12 ± 0.0339 fold-change vs cycle 0
8,ACGAAA,1.12 ± 0.0308 fold-change vs cycle 0
9,ATTGTG,1.18 ± 0.0444 fold-change vs cycle 0
10,ACCAAT,1.33 ± 0.0357 fold-change vs cycle 0
11,ATCCTG,1.02 ± 0.0483 fold-change vs cycle 0
12,CTCAAA,1.2 ± 0.0701 fold-change vs cycle 0

# Target: T2, SALL4 ZFC4 G921D (HT-SELEX) (Mus musculus, UniProt Q8BX22 870-940, G921D)
# T2 sequence: T1 sequence with W31R, G52D
# Experiment: HT-SELEX; high values mean tight binding
# Conditions: protein: recombinant; vector His6-GST; dsDNA, one strand shown
# How it was run: as §1
row,Sequence,binding signal
1,AGTCAG,0.958 ± 0.0631 fold-change vs cycle 0
2,AAGATG,1.39 ± 0.12 fold-change vs cycle 0
3,AACTGA,1.35 ± 0.0948 fold-change vs cycle 0
4,AGGTAA,1.45 ± 0.089 fold-change vs cycle 0
5,AACTAG,1.31 ± 0.0994 fold-change vs cycle 0
6,AAGGTA,1.42 ± 0.11 fold-change vs cycle 0
7,CTCTTC,1.238 ± 0.012 fold-change vs cycle 0
8,GAAAAC,1.19 ± 0.0327 fold-change vs cycle 0
9,AAGGAT,1.54 ± 0.145 fold-change vs cycle 0
10,AATACC,1.3 ± 0.0234 fold-change vs cycle 0
11,CCTATA,1.35 ± 0.0515 fold-change vs cycle 0
12,ACATGT,1.4 ± 0.056 fold-change vs cycle 0
13,GATCAA,1.36 ± 0.0523 fold-change vs cycle 0
14,ATGTAG,1.34 ± 0.129 fold-change vs cycle 0
15,CATGAA,1.36 ± 0.0809 fold-change vs cycle 0
16,AATCAG,1.32 ± 0.103 fold-change vs cycle 0
17,GAGGAA,1.03 ± 0.0774 fold-change vs cycle 0
18,AAGGGT,1.01 ± 0.0322 fold-change vs cycle 0
19,AAACGA,1.16 ± 0.0214 fold-change vs cycle 0
20,ACTAGG,1.01 ± 0.0534 fold-change vs cycle 0
21,ACTTCA,1.4 ± 0.125 fold-change vs cycle 0
22,AGCATA,1.26 ± 0.0447 fold-change vs cycle 0
23,AATCCT,1.47 ± 0.113 fold-change vs cycle 0
